PLC-beta3 inh – blocks human PLC-beta3 enzyme activity; 0.18% of 370,000 active; AID 720704; inhibition, % at 12.2 µM; Q01970; Purified PLC-beta3, fluorogenic substrate, fluorescence; in the data active means inhibition above about 11%;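 further: 0% = median of compound wells on plate and 100% = full blocker control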
ADAM10 inh – ADAM10 inhibition, QFRET primary screen. O14672. recombinant ADAM10, EDANS/DABCYL FRET peptide cleavage, 3 h. inhibition, % at 7 µM. 0.62% of 370,000 active. AID 720582;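 active means inhibition above a per-campaign cutoff equal to the mean of compounds falling between control-based bounds plus 3 SD, cut at about 20% in these data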;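 further: 0% = DMSO wells while the 100% control is not disclosed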
PLC-gamma1 inh – blocks human PLC-gamma1 enzyme activity; inhibition, % at 12.2 µM; 0.84% of 370,000 active; P19174; purified PLC-gamma1, fluorogenic substrate, fluorescence; in the data active means inhibition above about 9.5%
Target sequence (P19174 whole entry, looked up): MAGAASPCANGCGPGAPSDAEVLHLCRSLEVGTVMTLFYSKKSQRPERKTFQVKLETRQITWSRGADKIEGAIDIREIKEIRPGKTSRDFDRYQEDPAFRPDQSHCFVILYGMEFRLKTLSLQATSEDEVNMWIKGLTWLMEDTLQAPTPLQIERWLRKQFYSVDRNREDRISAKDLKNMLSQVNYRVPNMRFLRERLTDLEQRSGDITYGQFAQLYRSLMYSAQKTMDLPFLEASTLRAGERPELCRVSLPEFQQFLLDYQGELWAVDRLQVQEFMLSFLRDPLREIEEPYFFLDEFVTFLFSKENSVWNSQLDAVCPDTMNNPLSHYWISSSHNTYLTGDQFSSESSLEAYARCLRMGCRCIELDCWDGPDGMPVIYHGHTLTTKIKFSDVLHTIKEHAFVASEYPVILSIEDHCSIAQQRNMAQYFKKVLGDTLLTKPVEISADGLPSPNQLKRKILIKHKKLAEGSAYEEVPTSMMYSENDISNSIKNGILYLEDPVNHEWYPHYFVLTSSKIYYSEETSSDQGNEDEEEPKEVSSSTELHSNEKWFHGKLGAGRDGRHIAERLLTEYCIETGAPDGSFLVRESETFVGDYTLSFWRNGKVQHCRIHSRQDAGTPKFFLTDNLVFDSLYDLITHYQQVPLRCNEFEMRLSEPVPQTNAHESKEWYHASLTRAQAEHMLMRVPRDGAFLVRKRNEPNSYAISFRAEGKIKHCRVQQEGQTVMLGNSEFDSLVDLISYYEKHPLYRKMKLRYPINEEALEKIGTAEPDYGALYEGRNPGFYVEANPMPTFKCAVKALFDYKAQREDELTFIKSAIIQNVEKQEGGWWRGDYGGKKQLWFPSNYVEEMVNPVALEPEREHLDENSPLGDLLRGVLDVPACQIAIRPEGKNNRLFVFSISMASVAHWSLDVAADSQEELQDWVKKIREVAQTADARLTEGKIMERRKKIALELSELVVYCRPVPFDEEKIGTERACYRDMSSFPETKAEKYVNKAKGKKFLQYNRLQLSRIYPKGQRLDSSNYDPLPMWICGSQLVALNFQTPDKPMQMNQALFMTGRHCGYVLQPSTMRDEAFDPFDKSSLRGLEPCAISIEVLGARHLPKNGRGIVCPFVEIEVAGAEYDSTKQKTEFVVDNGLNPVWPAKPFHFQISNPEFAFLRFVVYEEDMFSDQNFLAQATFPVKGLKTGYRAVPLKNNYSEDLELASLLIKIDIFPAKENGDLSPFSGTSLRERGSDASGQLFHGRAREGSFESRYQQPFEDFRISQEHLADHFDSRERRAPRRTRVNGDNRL
KLK7 zymogen act – activators of human kallikrein-7 zymogen. AID 652039. 0.9% of 370,000 active. activation, % at 7 µM. P49862. purified proKLK7, EDANS-DABCYL substrate fluorescence; 100% is mature enzyme control, 0% vehicle;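 active means activation above the mean of all tested compounds plus 3 SD, computed per campaign excluding outliers beyond control limits, cut at about 13% in these data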
ADAM17 inh – ADAM17 inhibition, QFRET primary screen. recombinant ADAM17, EDANS/DABCYL FRET peptide cleavage. 0.83% of 370,000 active. inhibition, % at 6.95 µM. AID 720648;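 active means inhibition above the mean of compounds lying between control limits plus 3 SD, set per campaign, cut at about 8.5% in these data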;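 further: 0% = DMSO-only wells as the low control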
ADAM10 ctr – ADAM10 inhibition, counter-screen for ADAM17 exosite hits; 47% of 2,900 active; inhibition, % at 6.95 µM; recombinant ADAM10, EDANS/DABCYL FRET peptide cleavage, 3 h; AID 743256; shares compounds with ADAM17 inh;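 active means mean inhibition over the triplicate runs exceeds the activity threshold set in the earlier primary screen, cut at about 20% in these data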;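 further: 0% = DMSO wells and 100% = marimastat wells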
ADAM17 confirm – confirmation of inhibitors of human ADAM17. shares compounds with ADAM17 inh. inhibition, % at 6.95 µM. recombinant ADAM17, EDANS/DABCYL QFRET peptide cleavage. 65% of 2,900 active;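 active means mean inhibition across replicates above the hit cutoff set in the primary screen, cut at about 8.5% in these data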;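 further: 0% = DMSO wells and 100% = marimastat wells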
Starred values were filed as active, the others as inactive. An excerpt weighted towards active compounds, which were near 2.9% of everything screened.

For CC1(C(=O)NS(=O)(=O)Cc2cccc(Cl)c2)CCN1C(=O)CCc1ccccc1 (stereo not drawn) the results were PLC-beta3 inh -7, ADAM10 inh -2, PLC-gamma1 inh -3, KLK7 zymogen act 0 and ADAM17 inh -1.
For NC(=O)CSc1nnc(NC(=O)C2CC(=O)N(c3ccc(F)cc3)C2)s1 (stereo not drawn) the results were PLC-beta3 inh -12, ADAM10 inh 4, PLC-gamma1 inh -4, KLK7 zymogen act -1 and ADAM17 inh 5.
O=C(O)C12CC3CC(C1)CC(n1ncc(NCc4ccco4)c(Cl)c1=O)(C3)C2 was read as PLC-beta3 inh -7, ADAM10 inh 0, PLC-gamma1 inh 0, KLK7 zymogen act 0 and ADAM17 inh -1.
Screening Cc1ccc(C(C(=O)NCc2ccccc2)N(Cc2cccs2)C(=O)c2ccc3c(c2)OCCO3)cc1 (stereo not drawn) returned PLC-beta3 inh 0, ADAM10 inh 15, PLC-gamma1 inh -2, KLK7 zymogen act 0, ADAM17 inh 10*, ADAM10 ctr 14 and ADAM17 confirm 11*.
O=C(NCC1CC1(Cl)Cl)Nc1ccc(Cl)c(Cl)c1 (stereo not drawn) was read as PLC-beta3 inh 4, ADAM10 inh 14, PLC-gamma1 inh 0, KLK7 zymogen act 0, ADAM17 inh 9.5*, ADAM10 ctr 32* and ADAM17 confirm 15*.
O=C(NC1CC1)c1ccccc1 was read as PLC-beta3 inh -9, ADAM10 inh -16, PLC-gamma1 inh 1, KLK7 zymogen act 0 and ADAM17 inh -5.
Cc1cc2[nH]c(=O)c(=O)[nH]c2cc1S(=O)(=O)N1CCC(C)CC1 was read as PLC-beta3 inh -52, ADAM10 inh -127, PLC-gamma1 inh -37, KLK7 zymogen act -2 and ADAM17 inh -23.
For Cc1cc2cc(CN(CCCO)S(=O)(=O)c3cccc4nsnc34)c(=O)[nH]c2cc1C the results were PLC-beta3 inh -25, ADAM10 inh 13, PLC-gamma1 inh -2, KLK7 zymogen act 0, ADAM17 inh 10*, ADAM10 ctr -2 and ADAM17 confirm 5.
`Cc1ccc(NC(=O)CNC(=O)CC23CC4CC(CC(C4)C2)C3)c(O)c1` gave PLC-beta3 inh -5, ADAM10 inh 1, PLC-gamma1 inh 1, KLK7 zymogen act 0, ADAM17 inh 16*, ADAM10 ctr 4 and ADAM17 confirm 6.
`O=C(CSc1nc2nn(-c3ccccc3)c(=O)c-2c2n1CCCCC2)Nc1ccccc1[N+](=O)[O-]` gave PLC-beta3 inh 0, ADAM10 inh 4, PLC-gamma1 inh 3, KLK7 zymogen act 0 and ADAM17 inh 4.
Screening O=C(NCC(c1ccc(F)cc1)N1CCOCC1)c1ccc(Br)o1 (stereo not drawn) returned PLC-beta3 inh 6, ADAM10 inh 1, PLC-gamma1 inh 3, KLK7 zymogen act 0, ADAM17 inh 11*, ADAM10 ctr 19 and ADAM17 confirm 11*.
`COc1cc(NC(=O)C2CCCN(S(=O)(=O)c3ccccc3[N+](=O)[O-])C2)cc(OC)c1` (stereo not drawn) gave PLC-beta3 inh 0, ADAM10 inh -2, PLC-gamma1 inh 7, KLK7 zymogen act 0 and ADAM17 inh 2.
`O=C(CSc1ccc2nc(-c3ccccc3)cn2n1)NCC1CCCO1` (stereo not drawn) gave PLC-beta3 inh -430, ADAM10 inh inactive, PLC-gamma1 inh -298, KLK7 zymogen act 11 and ADAM17 inh inactive.
For COc1ccc(CC(NC(C)=O)C(=O)NC2CCN(C(=O)NCc3ccccc3)CC2)cc1OC (stereo not drawn) the results were PLC-beta3 inh 6, ADAM10 inh -1, PLC-gamma1 inh 3, KLK7 zymogen act 0 and ADAM17 inh 0.
Screening Cc1[nH]c2ccc(C(=O)NCCCN(C)C3CCCCC3)cc2c1C returned PLC-beta3 inh -14, ADAM10 inh 0, PLC-gamma1 inh -4, KLK7 zymogen act 1, ADAM17 inh 8.7*, ADAM10 ctr -49 and ADAM17 confirm -10.
For Cc1cc(Cl)ccc1C(O)c1ncc(-c2cccc(F)c2)[nH]1 (stereo not drawn) the results were PLC-beta3 inh 0, ADAM10 inh -5, PLC-gamma1 inh 1, KLK7 zymogen act 1 and ADAM17 inh -2.
Screening CC1=Nc2cc(C(=O)NCCN3CCOCC3)ccc2Sc2c(C)ccc(C)c21 returned PLC-beta3 inh -6, ADAM10 inh 1, PLC-gamma1 inh 6, KLK7 zymogen act 1, ADAM17 inh 9.3*, ADAM10 ctr -15 and ADAM17 confirm 0.
Screening Cc1csc(C(C)NC(=O)c2ccc(OC3CCN(CCc4ccccc4)CC3)cc2)n1 (stereo not drawn) returned PLC-beta3 inh -7, ADAM10 inh 1, PLC-gamma1 inh 1, KLK7 zymogen act 0 and ADAM17 inh -1.
`CCOc1ccc(-c2[nH]ncc2-c2ccc(Cl)cc2)c(O)c1` gave PLC-beta3 inh -2, ADAM10 inh 15, PLC-gamma1 inh 0, KLK7 zymogen act 0, ADAM17 inh 9.9*, ADAM10 ctr 12 and ADAM17 confirm 12*.
Screening O=S(=O)(NCC(Nc1ccccc1)c1ccccc1)c1ccc(Cl)cc1 (stereo not drawn) returned PLC-beta3 inh 3, ADAM10 inh 15, PLC-gamma1 inh 3, KLK7 zymogen act 0, ADAM17 inh 9.0*, ADAM10 ctr 36* and ADAM17 confirm 21*.
Screening OC(c1ccc(-c2ccccc2)cc1)c1ncc(-c2ccc(C(F)(F)F)cc2)[nH]1 (stereo not drawn) returned PLC-beta3 inh -83, ADAM10 inh 6, PLC-gamma1 inh 2, KLK7 zymogen act 0, ADAM17 inh 9.1*, ADAM10 ctr 23* and ADAM17 confirm 13*.
For COc1ccc(-c2cnnc(N/N=C/c3ccc(-c4ccc([N+](=O)[O-])cc4)o3)n2)cc1 the results were PLC-beta3 inh -2, ADAM10 inh 0, PLC-gamma1 inh -2, KLK7 zymogen act 0 and ADAM17 inh 1.
For Cc1cccc(N(CC(=O)Nc2ccccc2-c2ccccc2)S(=O)(=O)c2ccccc2)c1C the results were PLC-beta3 inh 1, ADAM10 inh 16, PLC-gamma1 inh 2, KLK7 zymogen act 0, ADAM17 inh 9.3*, ADAM10 ctr 28* and ADAM17 confirm 16*.
Cc1cc(C(=O)Cn2nnc(-c3ccc(Cl)cc3)n2)c(C)n1CC1CCCO1 (stereo not drawn) was read as PLC-beta3 inh -1, ADAM10 inh 10, PLC-gamma1 inh 1, KLK7 zymogen act 0, ADAM17 inh 9.0*, ADAM10 ctr 17 and ADAM17 confirm 9.6*.

Compound activity deposited in PubChem BioAssay by The Scripps Research Institute Molecular Screening Center.
